Assay outcomes from PubChem.
IL-1B inflam inh: inhibitors of inflammasome signaling (IL-1 beta secretion). THP-1 LPS/ATP IL-1B secretion, AlphaLISA, 16 h; stronger effect = lower value. activity change, % at 57.5 µM. 4.7% of 360,000 active. AID 743279; in the data active = activity change below about -50%; inconclusive = mostly about -30% to -49%
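Secreted IL-1B measured by AlphaLISA bead assay after 16 h compound exposure of THP-1 cells; compounds (final up to 57.5 uM) added 1 h before LPS (250 ng/mL) and ATP (1.25 mM) stimulation; lower signal means less secretion.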
KB-V1 cytotox: kills drug-selected multidrug resistant KB-V1 cells; 3.4% of 400,000 active; AID 1347076; KB-V1 MDR cells viability, CellTiter-Glo, 72 h; Potency, µM (doses to about 46.1 µM), most hits filed as cytotoxic; note: potency is the fitted concentration of half-maximal effect; nearly all actives have a fitted effect of over 60% in size
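Cells of the MDR subline KB-V1 are plated, dosed with compound at multiple concentrations, and incubated 72 h at 37 degrees C; CellTiter-Glo is then added and luminescence read after 10 min.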
HT1080NT lethal: kills 2HG-producing HT-1080-NT fibrosarcoma cells; Potency, µM (doses to about 46.1 µM), for the others: at the highest dose activity, negative = less viability, actives largely listed as cytotoxic; HT-1080-NT fibrosarcoma viability, CellTiter-Glo ATP luminescence, 48 h; 1.6% of 360,000 active;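 note: NT is the 2HG producing partner of a matched IDH1 knockdown line; potency is the fitted concentration of half-maximal effect; 0% = DMSO-treated cells and -100% = media-only wells without cells; nearly all actives have a fitted effect of over 55% in size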
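Viability of the 2HG-overproducing fibrosarcoma line after 48 hours of compound exposure at 37 degrees C was determined by luminescence with CellTiter-Glo, and concentration-effect curves were then fitted and categorized.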
KB-3-1 tox: KB-3-1 parental cell cytotoxicity | Potency, µM (highest dose often 46.1 µM), actives largely listed as cytotoxic | KB-3-1 viability, CellTiter-Glo ATP luminescence, 72 h | 1.4% of 400,000 active; note: potency is the fitted concentration of half-maximal effect; nearly all actives have a fitted effect of over 60% in size
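Here the drug-naive KB-3-1 line serves as comparator for MDR sub-line selectivity; cells received compound titrations, 72 h at 37 °C, then CellTiter-Glo readout.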
HT1080 IDH1KD tx: kills HT-1080 cells with IDH1 knockdown; HT-1080 IDH1 knockdown viability, ATP luminescence, 48 h; Potency, µM (series often up to 46.1 µM), without a hit: top-dose activity, negative = toxicity, actives largely listed as cytotoxic; 2% of 360,000 active; AID 686971;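 note: potency is the fitted concentration of half-maximal effect; 0% = DMSO wells and -100% = cell-free medium wells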
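% activity derives from luminescence (CellTiter-Glo), normalised to DMSO and no-cell wells. HT-1080-IDH1KD cells, 750/well, had 48 h compound exposure at 37 °C.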
The depositor's hits bear a star; i = inactive; ? = inconclusive; / = no result shown; ! = not active in a repeat. Shown are actives, neighbours in structure and some others; about 8.8% of the full set was active somewhere. Unless noted, calls come from the whole dose curve; as a rule, active = well fitted curve in the direction sought with a large enough effect; inconclusive = small, poorly fitted or top-dose-only effect, or another doubt; inactive = no such curve, though single readings can be large; an effect the other way counts as inactive or inconclusive. Unless noted, % is set by controls: 0 for no effect and ±100 for the full control effect.

SMILES	IL-1B inflam inh	KB-V1 cytotox	HT1080NT lethal	KB-3-1 tox	HT1080 IDH1KD tx
CCOC(=O)c1sc(NC(=O)c2cccc(S(=O)(=O)N3CCN(C)CC3)c2)cc1C	8	i	?	i	?
CN(C)CC/C=C1\c2ccccc2Sc2cc(F)c(Cl)cc21	-93*	?	26µM*	i	12µM*
CCCCNc1c(-c2ccc(SC3CCCCC3)cc2)nc2ccccn12	-73*!	21µM*!	?	?	?
Cc1c(O)cccc1C(=O)N[C@@H](CSc1ccccc1)[C@H](O)CN1C[C@H]2CCCC[C@H]2C[C@H]1C(=O)NC(C)(C)C	?	?	13µM*	?	18µM*
Cc1cc(C)cc(N(CC(=O)N2CCC(C)CC2)S(=O)(=O)c2ccccc2)c1	-28	16µM*	4%	i	?
Cc1c(CN(C)C)c2c(n1Cc1ccccc1)C(=O)c1ccc(Br)cc1-2	-68*	23µM*	18µM*	?	?
CCc1ccc(N(CC(=O)NCc2ccco2)C(=O)CCC(=O)Nc2nccs2)cc1	-1	i	-8%	i	-4%
COc1ccc(C(C#N)=C2C=CC(=NO)C=C2)cc1	-101*	?	15µM*	?	10µM*
O=S(=O)(c1ccc2oc3ccccc3c2c1)N1CCCC1	12	i	6%	i	2%
N#CC1c2ccccc2C=CN1C(=O)N(c1ccccc1)c1ccccc1 (stereo not drawn)	-97*	21µM*	?	?	?
CCOP(=O)(OCC)c1nc(-c2cccc3ccccc23)oc1NCCc1ccc(OC)cc1	-55*	5.2µM*	-21%	?	-9%
O=C(C=Cc1ccccn1)c1ccccc1	-98*	i	?	?	10µM*
CCNC(=O)C(=O)NCCC1CCCCN1S(=O)(=O)c1cccs1 (stereo not drawn)	-2	i	2%	i	0%
Cc1ccc(SCc2cc(=O)[nH]c(Nc3nc(C)c4cccc(C)c4n3)n2)cc1	6	21µM*	-8%	i	-1%
CCOC(=O)c1ccc(NC(=O)c2cc(C)nc3ccccc23)cc1	-5	i	11%	i	20%
COc1cc(/C=C(\C#N)c2nc3ccccc3[nH]2)ccc1OC(=O)c1ccco1	-62*	?	-7%	i	-14%
C=CCN(Cc1cn(C)nc1-c1cccc(Cl)c1)C1CCS(=O)(=O)C1 (stereo not drawn)	50	i	-16%	i	2%
Cc1csc2nc3cc(C(N)=O)ccc3c(=O)n12	31	?	15%	i	11%
CCN(CC)c1nc(-c2ccc(C(=O)NN)cc2)nc(-c2ccc(C(=O)NN)cc2)n1	6	i	-11%	i	-5%
O=c1c2cc3c(nc2[nH]c(=S)n1-c1ccccc1)CCCC3	35	i	10%	i	27%
COc1cccc(NC(=O)c2ccc3c(c2)OCCO3)c1	?	i	?	?	?
CCC(=O)N1c2ccccc2CC1C(=O)NCCc1ccccc1OC (stereo not drawn)	/	i	/	i	/
O=C(CSc1ncnc2c1cnn2-c1ccc(F)cc1)NCC1CCCO1 (stereo not drawn)	-17	i	-4%	i	-6%
c1ccc(OCc2nnc3sc(C4COc5ccccc5O4)nn23)cc1 (stereo not drawn)	-24	i	-10%	i	2%
CC1Cc2ccccc2N1C(=O)CSc1nnc(CNc2ccccc2)o1 (stereo not drawn)	17	16µM*	7%	?	-11%
SMILES	IL-1B inflam inh	KB-V1 cytotox	HT1080NT lethal	KB-3-1 tox	HT1080 IDH1KD tx
COc1ccc(S(=O)(=O)NCc2cc(=O)n(C)c(=O)n2C)cc1F	-6	?	-1%	i	1%
S=c1nc(-c2ccccc2Br)[nH][nH]1	33	i	7.1µM*	i	10µM*
CCc1cccc(N(C(=O)c2csnn2)C(C(=O)NC(C)(C)C)c2ccncc2)c1 (stereo not drawn)	-5	i	12%	i	19%
COc1ccc(CC(=O)NC(C)c2ccc(S(N)(=O)=O)cc2)cc1S(=O)(=O)N1CCOCC1 (stereo not drawn)	-15	?	8%	i	1%
COc1ccc(CNC(=O)c2ccc3c(c2)nc2n3CCCCC2)c(OC)c1	/	i	/	?	/
Cc1ccc(C(=O)c2cn(Cc3cc(C)ccc3C)c3nc(C)ccc3c2=O)cc1	/	?	/	i	/
CS(=O)(=O)c1ccc(Cl)c(NC(=O)c2ccc(-n3cncn3)c([N+](=O)[O-])c2)c1	-4	?	-4%	i	-2%
Cn1nc(-c2ccc(NCCO)c([N+](=O)[O-])c2)c2ccccc2c1=O	-12	i	1%	?	-12%
CCN(CC)S(=O)(=O)c1cc(C(=O)Nc2ccccc2[N+](=O)[O-])ccc1Cl	-89*	?	-24%	i	?
COc1ccccc1-n1c(SCc2cc(=O)oc3cc(O)ccc23)nc2ccccc2c1=O	7	18µM*	-6%	?	-4%
Cn1ccc2c(/C=C/c3ccc(F)cc3)cc3c(c21)C1CCC3C1 (stereo not drawn)	16	i	0%	i	2%
c1cncc(Nc2nc(-c3ccncc3)cs2)c1	?	i	-3%	i	?
Brc1ccc(OCCOCCOc2cccc3cccnc23)cc1	?	18µM*	0%	i	-8%
CCSc1ncc(Cl)c(C(=O)Nc2sc3c(c2C(=O)OC)CCCC3)n1	/	?	/	i	/
COc1ccc(N(C(=O)c2ccccc2)S(=O)(=O)c2ccc3c(c2)n(C)c(=O)n3C)cc1	/	i	/	i	/
c1ccc(Nc2nc(N3CCOCC3)nc(N3CCOCC3)n2)cc1	/	?	-19%	16µM*	-17%
CCOc1ccccc1NC(=O)Cn1nnc(C(=O)NCc2ccc3c(c2)OCO3)c1N	30	?	?	9.2µM*	12µM*
COCCNC(=O)C(=O)Nc1c2c(nn1-c1ccccc1)CS(=O)(=O)C2	/	i	/	i	/
CCCCn1c(SCC(=O)NC(C)CC)nc2ccc(N3CCOCC3)cc2c1=O (stereo not drawn)	-5	3.3µM*	6%	i	3%
O=C(C[C@H]1C[C@H](C(=O)N2CCCCC2)[C@@]2(CCc3ccccc3)c3[nH]c4cc(-c5ccco5)ccc4c3CCN2C1=O)NCCN1CCOCC1	-58*	?	?	18µM*	?
Cc1cc(=O)oc2cc(NC(=O)c3cccc(S(C)(=O)=O)c3)ccc12	-53*	i	-4%	i	-9%
CCOC(=O)C1=C(C)N(c2ccc(OC)cc2)C(=O)/C1=C\c1cccs1	-60*	i	-6%	?	-2%
O=c1oc2ccccc2cc1-c1cn2ccccc2n1	27	?	26µM*	i	23µM*
CCOc1ccc(C(=O)CC(C(=O)O)N2CCCCC2)cc1 (stereo not drawn)	-57*	i	?	?	?
COc1ccc(/C=N/NC(=S)NCCc2ccccc2)cc1	24	i	-15%	i	-6%
O=C(COc1ccccc1Cl)Nc1ccc2c(c1)C(=O)NC2=O	-27	i	?	i	?
CN(C)CCOc1ccc(-c2c(-c3ccsc3)sc3ccccc23)cc1	-60*	i	?	?	?
Cc1ccc(S(=O)(=O)/N=C(\N)Nc2nc(C)c3cc(C)ccc3n2)cc1	-11	15µM*	-14%	i	?
